Assay outcomes (PubChem BioAssay)
Cy5 interf NS3h – Cy5 fluorescence quenchers or enhancers, artefact control for HCV NS3 helicase inhibitor project, biochemical, ChemBridge library, Cy5 readout. Cy5-dT15 DNA with NS3h, fluorescence interference; actives lie on both sides; signal over control mean, under 1 quenches. fluorescence interference ratio at 100 µM. 16,000 compounds, 6% hits;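 active = compound fluorescence over control fluorescence at most 0.8, a quencher, or at least a set upper limit, an enhancer; inactive = ratio between 0.8 and the set upper limit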
NS3h inh CB – HCV NS3 helicase inhibitors, primary screen, biochemical, fluorescence polarization, ChemBridge library | inhibition, % at 100 µM | 16,000 compounds, 1.6% hits | NS3h Cy5-dT15 DNA binding | AID 687043, 2013;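 active = inhibition above the average over every tested compound plus 3 SD, cut at about 40% in these data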
Active calls of the source: *. Most compounds without a hit are left out; they make up all but 6.9% or so of the library.

SMILES | Cy5 interf NS3h | NS3h inh CB
O=C(O)/C=C/C(=O)Nc1ccc(S(=O)(=O)N2CCCCCC2)cc1 | 0.78* | 10
COc1ccc(N(CC(=O)NCC(C)C)S(=O)(=O)c2ccc(C)cc2)cc1 | 1 | 4
CCC1=NN2C(=N)/C(=C/c3ccc(-c4ccc(C(=O)O)cc4)o3)C(=O)N=C2S1 | 0.95 | 19
O=C1NC(=S)N(c2ccccc2)C(=O)/C1=C/c1ccc(O)c(Cl)c1 | 1.2* | 10
O=C(NCc1ccc(Cl)cc1)c1cnn2c(C(F)(F)F)cc(-c3ccco3)nc12 | 0.59* | 12
O=C1NC(=O)N(c2cccc(F)c2)C(=O)/C1=C/c1ccc(O)c(Cl)c1 | 1 | 27
CC(=O)C12c3ccccc3C(c3ccccc31)C1C(=O)NC(=O)C12 (stereo unspecified) | 1 | 4
O=[N+]([O-])c1ccc(N2CCOCC2)cc1NCCc1ccccc1 | 0.67* | 30
O=C(c1nn2c(c1Br)NC(c1cccs1)CC2C(F)(F)F)N1CCCc2ccccc21 (stereo unspecified) | 0.7* | 14
O=C(Nc1ccc(F)c([N+](=O)[O-])c1)c1ccc2c(c1)OCCO2 | 0.87 | 22
Cc1ccc(Cc2cnc(NC(=O)c3ccccc3Cl)s2)cc1 | 1 | 8
COc1ccc(NC(=O)CN(c2ccc(Cl)cc2)S(C)(=O)=O)c(OC)c1 | 1 | 0
O=C1C2C3C=CC(C4CC34)C2C(=O)N1c1ccc(Cl)cc1 (stereo unspecified) | 0.92 | -4
CCOc1ccc(/C=C2\C(=O)NC(=O)N(c3ccc(Cl)cc3)C2=O)cc1Cl | 1 | 26
COc1ccc(-c2cn3cc(Cl)ccc3n2)cc1Br | 0.86 | 14
COc1ccc(NC(=NS(=O)(=O)c2ccccc2)c2ccccc2)cc1 | 1 | 7
Cc1cccc(-c2nc3cc(NC(=S)NC(=O)c4ccco4)ccc3o2)c1 | 1 | -2
O=C(Nc1ccc(Cl)c(Cl)c1)c1ccc(Cl)cc1Cl | 1.1 | 19
Cc1cc(Cl)ccc1OCC(=O)Nc1ccc(F)c([N+](=O)[O-])c1 | 0.91 | 11
CCOc1ccc(-c2cc(C)n3nc(C(=O)N(C)Cc4ccccc4)cc3n2)cc1 | 0.97 | 23
CC(=O)c1ccc(C(C)(C)C)cc1NC(=O)c1ccccc1 | 1 | 3
O=C(NCCN1CCOCC1)C(=O)NCc1ccc(Cl)cc1 | 1.3* | 7
Cc1ccc(-n2nc(-c3ccccc3)c3c2C(=O)C=CC3=O)cc1 | 0.92 | 44*
CCOc1ccccc1NC(=O)COc1c(C)cc(C)cc1C | 0.93 | 12
O=C(/C=C/c1cc(Br)cs1)Nc1ccccc1[N+](=O)[O-] | 0.97 | 12
SMILES | Cy5 interf NS3h | NS3h inh CB
O=C(NC(=S)N1CCCCCC1)c1cccnc1 | 1 | 5
O=C(c1nn2c(c1Cl)NC(c1ccccc1)CC2C(F)(F)F)N1CCN(c2ccc(F)cc2)CC1 (stereo unspecified) | 0.99 | 28
Cc1csc(Nc2ccccc2)[n+]1CCO | 1.2* | 4
CCCNC(=O)c1cc(OC)c(OC)cc1[N+](=O)[O-] | 0.79* | 10
Cc1cccc(/C=N\n2c(C)nnc2C)c1 | 1 | 1
CN(C)c1ccc(/C=N\N=C2/SC(CC(=O)O)C(=O)N2c2ccc(O)cc2)cc1 (stereo unspecified) | 0.93 | 5
Cc1ccc(C(C)C)c(OCC(=O)Nc2ccc(O)c(-c3nc4ccccc4o3)c2)c1 | 1.1 | -4
COc1cccc2sc(NC(=O)/C=C/c3ccc([N+](=O)[O-])cc3)nc12 | 1.1 | 9
C#Cc1cccc(N2C(=O)c3ccc(Oc4ccc([N+](=O)[O-])cc4)cc3C2=O)c1 | 1 | 17
COc1ccc(N(CC(=O)Nc2ccc(Br)cc2)S(=O)(=O)c2ccc(OC)c(OC)c2)cc1 | 0.7* | 10
O=C(Nc1ccc(F)c([N+](=O)[O-])c1)C(c1ccccc1)c1ccccc1 | 1 | 8
CN(C)c1ccc(/C=N\NC(=O)C(=O)N/N=C\c2ccc(N(C)C)cc2)cc1 | 1 | 1
Cc1ccc(N2C(=O)CC(N3CCSCC3)C2=O)cc1 (stereo unspecified) | 0.91 | 27
Cc1ccc(/C=C(\C#N)C(=O)Nc2ccccc2)cc1[N+](=O)[O-] | 0.97 | 8
O=C(Nc1cccc(I)c1)c1cc2ccccc2oc1=O | 0.96 | 8
O=C(Nc1ccccc1C(=O)Nc1ccccn1)c1ccccc1Cl | 0.94 | 11
Cc1cc(Cl)ccc1NC(=O)CN(c1cccc([N+](=O)[O-])c1)S(=O)(=O)c1ccccc1 | 1 | 18
CCN(CC)CCN1C(=O)C(O)=C(C(=O)/C=C/c2ccccc2)C1c1ccc(Br)cc1 (stereo unspecified) | 1.1 | 8
O=c1/c(=C/c2cccc(OCc3ccccc3F)c2)sc2nc3ccccc3n12 | 0.94 | 23
COc1ccc(C(=O)NCc2ccccc2C)cc1 | 1 | 4
CCOC(=O)Nc1n[nH]c(NC(=O)OCC)c1[N+](=O)[O-] | 0.66* | 12
Cc1ccc(N2C(=O)/C(=C/c3ccc(Cl)cc3)SC2=S)cc1C | 0.92 | 7
COc1cc(NC(=O)COc2cccc3ccccc23)cc(OC)c1 | 0.99 | 7
O=C(CCN1C(=O)/C(=C/c2cccs2)SC1=S)Nc1nc2ccccc2s1 | 0.71* | 14
Cc1ccc(/C=C2/C=C(c3ccccc3)OC2=O)cc1 | 0.95 | 5
SMILES | Cy5 interf NS3h | NS3h inh CB
N/C(=N/OC(=O)c1ccc(Br)cc1)c1ccc([N+](=O)[O-])cc1 | 0.96 | 2
Cc1cc(C)c(/C=N\O)c(C)c1/C=N\O | 0.69* | -1
CC(=O)Nc1ccc(NC(=S)NC(NC(=O)c2ccc(C)cc2)C(Cl)(Cl)Cl)cc1 (stereo unspecified) | 0.67* | 6
COc1ccc(C2NC(c3ccc(OC)cc3)C3CCCC2C3=O)cc1 (stereo unspecified) | 1 | 6
Cc1ccccc1C(=O)Nc1ccc(-c2cnc(-c3ccc(NC(=O)c4ccccc4C)cc3)nc2)cc1 | 0.75* | 18
COc1cc(/C=C2/C(C)=C(C#N)c3nc(N)c(C#N)c(C)c32)c([N+](=O)[O-])cc1OC | 0.97 | 47*
CC(C)(C)C(=O)Nc1ccc(-c2nc3ccccc3o2)cc1 | 1 | 0
Cc1ccc(C)c(OCCCCN2CCCC2)c1C | 0.72* | 0
COc1cccc(/C=N\N2CCN(Cc3ccc(Cl)cc3)CC2)c1 | 0.96 | 12
O=C(NC(=S)Nc1ccc2oc(-c3ccccc3Br)nc2c1)c1ccco1 | 1 | -1
O=c1c2cnn(-c3ccccc3)c2nc(-c2ccccc2F)n1-c1cccc(Cl)c1 | 0.99 | 9
Cc1ccc(N2NC(=O)/C(=C/c3ccc(Cl)cc3)C2=O)cc1 | 0.68* | 25
Cc1nc2ccccc2n1S(=O)(=O)c1cc([N+](=O)[O-])ccc1Cl | 0.98 | 8
O=C(Nc1ccccc1Br)C1CN(S(=O)(=O)c2ccccc2)CCN1S(=O)(=O)c1ccccc1 (stereo unspecified) | 1.1 | -1
CCN(CC)CCN1C(=O)C(O)=C(C(=O)/C=C/c2ccccc2)C1c1ccc(OC)cc1 (stereo unspecified) | 1.2* | 26
COc1ccccc1-c1coc2cc(OC(=O)c3ccc(Cl)cc3Cl)ccc2c1=O | 1 | -3
COc1ccc(S(=O)(=O)N2CCN(C(=O)c3cccs3)CC2)cc1 | 0.69* | 0
Cc1ccc(C(=O)/C=C(/N)C(F)(F)F)cc1 | 0.73* | 10
COC(=O)c1ccccc1NC(=O)COc1cc(C)ccc1C(C)C | 0.94 | 11
